DAGLB inh: diacylglycerol lipase beta (human) inhibition; Q8NCG7; HEK293T DAGLB membrane lysate, EnzChek fluorogenic substrate; inhibition, % at 5.17 µM; actives 0.059% (n = 340,000); in the data active = inhibition above about 34%
Myeloid diff 2: promotes myeloid progenitor differentiation; ER-HoxA9 myeloid progenitors, lysozyme-GFP differentiation, flow cytometry; calls only at 10 µM; actives 1% (n = 360,000);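 active = normalized GFP-positive differentiation at or above the plate's own cutoff, the solvent-only control mean plus 3 SD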;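 note: cells exposed to compound for four days before flow analysis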
Rtt109 Vps75: inhibitors of Candida albicans Rtt109/Vps75 histone acetyltransferase | inhibition, % at 34.9 µM | actives 0.16% (n = 330,000) | purified Rtt109/Vps75, ThioGlo CoA-SH fluorescence, 4 h | AID 540336;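 active = inhibition of at least 50% in every replicate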
HGIII-sPLA2 inh: Inhibits HGIII-sPLA2 liposome hydrolysis, primary screen. inhibition, % at 12.2 µM. Q9NZ20. actives 0.56% (n = 370,000). QFRET BODIPY PC-A2 liposome hydrolysis, fluorescence;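 active = inhibition above mean plus 3 SD of compounds lying within the high and low control bounds, cut at about 19% in these data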
Target sequence (Q9NZ20 whole entry, looked up): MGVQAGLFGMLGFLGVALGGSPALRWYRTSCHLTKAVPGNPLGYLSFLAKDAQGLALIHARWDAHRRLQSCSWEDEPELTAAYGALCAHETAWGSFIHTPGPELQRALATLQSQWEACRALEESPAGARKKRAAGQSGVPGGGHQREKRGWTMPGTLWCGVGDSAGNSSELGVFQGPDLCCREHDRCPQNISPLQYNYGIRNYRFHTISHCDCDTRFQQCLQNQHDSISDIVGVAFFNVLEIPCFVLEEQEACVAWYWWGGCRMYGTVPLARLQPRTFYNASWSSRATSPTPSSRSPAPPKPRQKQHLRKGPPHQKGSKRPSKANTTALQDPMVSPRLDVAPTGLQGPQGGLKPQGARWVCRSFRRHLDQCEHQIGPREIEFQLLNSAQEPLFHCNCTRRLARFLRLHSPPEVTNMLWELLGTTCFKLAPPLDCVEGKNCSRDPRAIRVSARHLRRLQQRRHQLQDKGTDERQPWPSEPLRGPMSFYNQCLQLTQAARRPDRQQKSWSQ
ABHD5 PLIN5 PPI: inhibitors of human ABHD5-perilipin-5 interaction. Q00G26+Q8WTS1. Split G. princeps luciferase complementation, luminescence, 4 h. inhibition, % at 4 µM. actives 0.78% (n = 360,000). AID 602281;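 active = inhibition above the mean inhibition across every tested compound plus 3 SD, cut at about 22% in these data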
Cardio protect: myocardial damage modulation in H9c2 cells. H9c2 cardiomyocytes, H2O2 injury protection, ATPLite, 2 h. protection from H2O2 cell death, % at 20 µM. actives 0.63% (n = 360,000). AID 588492;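 active = compounds giving at least 50% protection of heart cells from peroxide-induced death in the single-dose screen, raw or plate-pattern-corrected value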
hGIII sPLA2 conf: human GIII-sPLA2 inhibition, confirmation | shares compounds with HGIII-sPLA2 inh | recombinant hGIII-sPLA2, BODIPY PC-A2 QFRET fluorescence | inhibition, % at 12.2 µM | actives 34% (n = 2,000) | AID 743280;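 active = mean inhibition across triplicates above the hit cutoff set in the earlier primary screen, cut at about 19% in these data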
535nm interf: optically interferes with 535nm fluorescence in sPLA2 counter-screen. shares compounds with HGIII-sPLA2 inh. BODIPY FL product fluorescence interference, QFRET. inhibition, % at 12.2 µM. AID 743282. actives 8.5% (n = 2,000);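 active = average inhibition above the solvent-only control mean plus 3 SD, cut at about 6% in these data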
BODIPY interf DR: interferes with 535nm fluorescence in dose response counter-screen; 240 tested, under 10 active; IC50, µM; AID 743455; shares compounds with HGIII-sPLA2 inh; BODIPY FL product fluorescence interference, cell-free;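 active = IC50 at or below 10 µM; inactive = IC50 above 10 µM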
Numbers stand for hits; i = inactive; nt = not tested or not shown; + = active, no number. Rows were chosen to be rich in hits. Some 2.9% of all compounds tested hit in one or more screens of this group.

SMILES | DAGLB inh | Myeloid diff 2 | Rtt109 Vps75 | HGIII-sPLA2 inh | ABHD5 PLIN5 PPI | Cardio protect | hGIII sPLA2 conf | 535nm interf | others
N#Cc1cnn2c(C(F)(F)F)cc(-c3ccccc3)nc12 | i | i | i | i | i | i | nt | nt
O=S(=O)(c1ccccc1F)N1CCN(Cc2cc3c(cc2O)OCO3)CC1 | i | i | i | i | i | i | nt | nt
CCCCNC1=CC(=O)C(NCCCC)=CC1=O | i | i | i | i | i | i | nt | nt
COC(=O)C(N)Cc1ccc(Cl)cc1 (stereo unspecified) | i | i | i | i | i | i | nt | nt
O=C(CSc1nc2[nH]ncc2c(=O)[nH]1)NCc1ccc(F)cc1 | i | i | nt | 96 | i | i | i | i
Cc1ccc(-c2cn(CCN)c(-c3ccc(Cl)nc3)n2)cc1 | i | i | i | i | i | i | nt | nt
CCOc1ccc(-c2cc(C(=O)NCc3cc(C(F)(F)F)cc(C(F)(F)F)c3)[nH]n2)c(C)c1 | nt | i | nt | i | i | i | nt | nt
COC(=O)Cn1c(=NC(=O)CSCC(=O)Nc2cc(C)on2)sc2cc(C(=O)OC)ccc21 | i | i | i | i | i | i | nt | nt
O=[N+]([O-])c1cc2c(c([N+](=O)[O-])c1)Nc1ccccc1O2 | i | i | nt | 21 | i | i | 45 | 12
Cc1ccc(S(=O)(=O)N2c3ccccc3-c3c(ssc3=S)C2(C)C)cc1 | i | i | i | 28 | i | i | 24 | i
CN(C)c1ccc(/C=N/NC(N)=S)cc1[N+](=O)[O-] | i | i | i | 21 | i | i | 20 | i
Cc1cccc2sc(NC(=O)CCn3cccc3)nc12 | i | i | nt | i | i | i | nt | nt
CCCCN1C(=O)Cc2c1nc(N)c1c(N)nc(N(CCC)CCC)c(C#N)c21 | i | + | i | 28 | i | i | i | i
CCn1c(C2CCN(S(=O)(=O)c3ccc(OC)cc3)CC2)n[nH]c1=S | i | i | i | 21 | i | i | i | i
Cc1cc(Br)ccc1NC(=O)CNC(=O)CN(C)Cc1nc2ccccc2c(=O)[nH]1 | i | i | i | 25 | i | i | i | i
CCN(CC)c1nc(C)c(C(C)=O)cc1C#N | i | i | i | i | i | i | nt | nt
Cc1ccc(Nc2nnc(SCC(=O)Nc3ncc(S(=O)(=O)c4ccc([N+](=O)[O-])cc4)s3)s2)cc1 | i | i | i | 20 | i | i | i | i
CN1CCN(C2CC(=O)N(CCc3ccccc3)C2=O)CC1 (stereo unspecified) | i | i | i | i | i | i | nt | nt
COc1cccc(N=Nc2c(=O)[nH]n3c(C)cc(C)nc23)c1 | i | i | i | 22 | i | i | i | i
COc1cc(S(=O)(=O)n2c(C)nc3ccccc32)ccc1F | i | i | i | 20 | i | i | i | i
O=C1/C(=C\c2c(NCCOCCO)nc3ccccn3c2=O)SC(=S)N1Cc1ccco1 | i | i | i | i | i | i | nt | nt
COc1ccc(NC(=O)CN(C)C2CCCCC2)cc1Cl | i | i | i | i | i | i | nt | nt
CC(C)(C)NC(=S)NNC(=O)c1ccncc1 | i | i | i | 23 | i | i | i | i
CCOC(=O)NC(=O)C(=CNc1ccccc1OC)C(=O)NC(=O)OCC | i | i | nt | 21 | i | i | i | i
COC(=O)c1ccc(COC(=O)CSCC(=O)Nc2ccc(C)cc2C)cc1 | i | i | i | i | i | i | nt | nt
CCCCn1c(=O)nc2n(-c3ccc(Cl)cc3)c3ccccc3cc-2c1=O | i | i | i | 25 | i | i | i | i
CC(CN1CCC(n2nccc2NC(=O)c2ccccc2Cl)CC1)c1ccccc1 (stereo unspecified) | i | i | i | i | i | i | nt | nt
Cn1c2ccccc2c(=O)c2c(=O)n(C3CCCCC3)c(-c3ccco3)nc21 | i | i | i | 28 | i | i | i | i
COc1ccc2c(c1)C(=O)C(=O)N2CC1COc2ccccc2O1 (stereo unspecified) | i | nt | i | 20 | i | i | 25 | i
CC/C(=N/NC(=O)c1ccc(Br)cc1)c1ccc(OCCN2CCOCC2)cc1 | i | i | i | 21 | i | i | i | i

Screens deposited in PubChem BioAssay by several laboratories.
